In the library only some 2.1% were active in any assay of this set; here they are far more common.
KKLEB cytotox – counter-screen for CF NF-kB inhibitors: cytotoxicity | KKLEB CF airway cells viability, ATPlite luminescence, overnight; hits give low values; cells stimulated with P. aeruginosa culture filtrate | activity change (cytotoxicity), % at 5 µM | 360,000 tested, 0.36% active | AID 602141;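 active means corrected activity change at or below -50% at 5 µM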
PAX8 inh HTS – PAX8 transcriptional activity inhibition; RMG-I TPO-luciferase reporter, SteadyGlo, 24 h; inhibition, % at 12.6 µM; 360,000 tested, 1.2% active;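 active means mean replicate inhibition at least 60% with every replicate also reaching 60%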;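 further: luciferase light reporting Pax8 driven TPO promoter activity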
EWS-Fli block – EWS/Fli transcriptional activity inhibition. 350,000 tested, 0.67% active. A673 NR0B1-luciferase reporter, viability-normalised. AID 651661. inhibition, % at 12.6 µM;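 active means mean inhibition of at least 50% after viability correction, with every replicate also passing that limit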;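 further: firefly luciferase signal divided by Alamar Blue viability fluorescence both relative to DMSO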
HIF-2a inh – HIF-2a inhibition | inhibition, % at 18.8 µM | AID 624352 | 360,000 tested, 0.72% active | 786-0 RCC cells HIF-2a reporter, luciferase luminescence, overnight;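 active means inhibition of the luminescence signal of 40% or more relative to plate controls, in a single-dose primary screen at 18.75 µM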
CF NFkB block – inhibitors of cystic fibrosis induced NF-kB; inhibition, % at 5 µM; KKLEB NF-kB-GFP reporter, PAF-induced, GFP fluorescence overnight; 360,000 tested, 0.86% active;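 active means at least 50% inhibition at 5 µM, scaled per plate between neutral and stimulator controls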;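 further: PAF is a Pseudomonas aeruginosa culture filtrate used as stimulus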
Hits are given with their value; – = inactive; · = not tested or not shown; ! = a repeat was not active.

SMILES	KKLEB cytotox	PAX8 inh HTS	EWS-Fli block	HIF-2a inh	CF NFkB block
COc1ccc(CN(C)C[C@H]2OCCCC[C@H](C)Oc3ccc(NS(=O)(=O)c4ccc(Cl)cc4)cc3C(=O)N([C@H](C)CO)C[C@H]2C)cc1	·	65	–	·	·
CCOC(=O)c1cn(C[C@H](Cc2ccccc2)NC(=O)N[C@H](CO)CCc2oc(C(C)=O)c(C(=O)OC)c2C(=O)OC)nn1	·	–	–	·	·
C[C@@H]1CN([C@@H](C)CO)C(=O)Cc2cc(NC(=O)CCCCCC(=O)Nc3ccccc3N)ccc2O[C@@H]1CN(C)Cc1ccc(Cl)c(Cl)c1	·	70	–	·	·
COc1ccc(NC(=O)N2CC(=O)N3[C@@H](CO)[C@@H](c4ccc(/C=C/c5ccccc5)cc4)[C@@H]3C2)cc1	·	89	–	·	·
COc1ccc2c3c(n(C)c2c1)[C@@H](CO)N(C(=O)c1ccccn1)CC31CCN(C)CC1	·	·	–	·	·
O=C(NC(c1ccc(Cl)cc1)c1c(O)ccc2ccccc12)c1ccccc1 (stereo unspecified)	-61.5	·	·	–	64.3
CC(C)(C)[S@@](=O)N1Cc2cc(C(=O)NCc3ccc4c(c3)OCO4)nc(-c3cccc(-c4cccnc4)c3)c2[C@H]1CCO	·	–	–	·	·
CCOC(=O)NC1CCc2cc(OC)c(OC)c(OC)c2-c2ccc(SC)c(=O)cc21 (stereo unspecified)	–	83	–	–	–
Cc1ccccc1-c1ccc([C@@H]2[C@@H](CO)N3CCCCN(C(=O)NC4CCCC4)C[C@H]23)cc1	·	82	–	·	·
CC(C)c1cc(C(=O)OCC(=O)N2CCN(C(=O)c3ccco3)CC2)c(O)c(C(C)C)c1	–	113	–	–	–
Oc1ccc(Nc2nc3ccccc3nc2Nc2ccc(O)cc2)cc1	–	·	·	75	–
C[C@@H]1CCCCO[C@@H](CN(C)Cc2ccc(C(F)(F)F)cc2)[C@H](C)CN([C@H](C)CO)C(=O)c2cc(NC(=O)Nc3ccc4c(c3)OCO4)ccc2O1	·	71.4	–	·	·
Cc1cc(Nc2cc(Cl)nc(Sc3ccc(NC(=O)C4CC4)cc3)n2)n[nH]1	–	75	–	–	–
CCc1cc[n+](C2=C([O-])c3ccccc3C(=O)/C2=N\S(=O)(=O)c2cccs2)cc1	–	87	–	–	74
O=Cc1cn(-c2ccccc2)nc1-c1ccc(F)cc1	–	–	–	–	–
Cc1ccccc1S(=O)(=O)N1CC(=O)N2[C@H](CO)[C@@H](c3ccc(C#CCC(C)C)cc3)[C@@H]2C1	·	–	–	·	·
CCSc1ccccc1C(=O)n1nnc2ccccc21	–	·	–	–	60.8
Cc1noc(C)c1NC(=O)N(C)C[C@H]1Oc2c(NC(=O)NC3CCCCC3)cccc2C(=O)N([C@@H](C)CO)C[C@H]1C	·	·	–	·	·
CCS(=O)(=O)N1CCC2(CC1)CN(Cc1ccccc1)[C@@H](CO)c1c2c2ccc(OC)cc2n1C	·	·	–	·	·
Cc1nn(-c2ccccc2)c(C)c1/C=N/NC(=O)c1cc(-c2cccc3ccccc23)n[nH]1	–	–	–	–	–
O=C(C[n+]1cc(-c2ccccc2)n2c1CCC2)N1c2ccccc2Sc2ccccc21	–	–	·	–	–
COc1ccc2sc3c(=O)[nH]c4ccccc4c3c2c1	–	·	·	–	63
CC12C=CC(=O)C=C1CCC1C3CCC(O)(C(=O)CO)C3(C)CC(O)C12F (stereo unspecified)	–	–	–	–	70
CCCCCC[N+](C)(C)CCSSCC[N+](C)(C)CCCCCC	–	–	–	–	–
C/C=C/c1ccc([C@@H]2[C@@H](CO)N(C(=O)CN(C)C)C23CN(C(=O)C2CCCCC2)C3)cc1	·	–	–	·	·
SMILES	KKLEB cytotox	PAX8 inh HTS	EWS-Fli block	HIF-2a inh	CF NFkB block
COc1ccc(S(=O)(=O)Nc2cccc3c2O[C@@H](CN(C)C(=O)Nc2cccc4ccccc24)[C@H](C)CN([C@H](C)CO)C3=O)cc1	·	·	–	·	·
C[C@H]1CN([C@@H](C)CO)C(=O)c2cc(-c3ccccc3)cnc2O[C@H]1CN(C)Cc1ccccn1	·	·	–	·	·
CCCC(=O)Nc1ccc2c(c1)C(=O)N(C)C[C@@H](OC)[C@@H](C)CN(C(=O)CC1CC1)[C@@H](C)CO2	·	–	–	·	·
C[C@@H]1CCCCO[C@@H](CN(C)Cc2ccc(C(F)(F)F)cc2)[C@@H](C)CN([C@@H](C)CO)C(=O)c2cc(NS(=O)(=O)c3ccccc3)ccc2O1	·	94	–	·	·
COc1ccc(CN(C)C[C@H]2OCCCC[C@H](C)Oc3ccc(NC(=O)Nc4cccc5ccccc45)cc3C(=O)N([C@H](C)CO)C[C@H]2C)cc1	·	–	70	·	·
Cc1cc(C)nc(NC(=O)CN2C(=O)c3ccccc3S2(=O)=O)n1	–	–	–	–	–

Screening data from PubChem.
